This passage reports Percent Effect results from ChEMBL document CHEMBL3988442, “University of Dundee, Small-Polar-MMV Screening Library” (2021).

The target in experiment [1] is T1, Aspartate--tRNA(Asp/Asn) ligase (Mycobacterium tuberculosis (strain ATCC 25618 / H37Rv)) (UniProt P9WFW3). Also: in the data most compounds retested in dose-response had high values.
T1 sequence (whole entry): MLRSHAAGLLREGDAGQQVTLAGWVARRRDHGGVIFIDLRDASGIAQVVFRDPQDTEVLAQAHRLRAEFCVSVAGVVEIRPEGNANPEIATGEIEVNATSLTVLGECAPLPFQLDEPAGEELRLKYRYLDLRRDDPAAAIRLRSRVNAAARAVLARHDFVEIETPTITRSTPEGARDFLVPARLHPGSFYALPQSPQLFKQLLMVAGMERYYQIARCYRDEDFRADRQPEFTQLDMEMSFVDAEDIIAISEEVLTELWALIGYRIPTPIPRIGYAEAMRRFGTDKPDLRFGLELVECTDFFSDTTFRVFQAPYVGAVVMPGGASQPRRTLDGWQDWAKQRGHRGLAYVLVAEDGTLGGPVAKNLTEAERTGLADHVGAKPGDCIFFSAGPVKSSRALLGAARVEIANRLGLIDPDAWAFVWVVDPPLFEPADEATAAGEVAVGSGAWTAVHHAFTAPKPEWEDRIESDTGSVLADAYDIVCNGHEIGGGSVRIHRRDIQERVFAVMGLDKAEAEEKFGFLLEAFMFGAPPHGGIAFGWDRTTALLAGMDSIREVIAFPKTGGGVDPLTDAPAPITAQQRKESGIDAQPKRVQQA
The experiment in a line: Assay for Asp RNA synthetase-1 from Mycobacterium tuberculosis. It counts as functional. Also noted: scale not given: direction of the effect not stated beside the values. Conditions: 30 µM.

Experiment [2] deals with Shiga toxin 2 (Escherichia coli O157:H7) (UniProt P09385+P09386). The experiment in a line: E. coli 0.157:H7 Shiga Toxin SOP - stx2 screening assay. It counts as functional. Also noted: scale not given: direction of the effect not stated beside the values. The settings on record: 30 µM.

As for `COc1ccc(C2CC(=O)Nc3c2cnn3C2CCCC2)cc1` (centres undefined), the Percent Effect in experiment [1] is -1.45%; in experiment [2], 10.9%.
The matching figures for `Cc1cnn(CC2CCCCN2CCC(=O)Nc2cc(C)on2)c1` (centres undefined): 1.03% and 5.5%.
In the same order, the values of `CCc1c(C)nc2n(c1=O)CC(C(=O)Nc1ccccc1F)CS2` (centres undefined) are -3.83% and -4.39%.
In the case of `CN(Cc1nnc(C2CC2)o1)C1CCN(CCCc2cnn(C)c2)C1` (centres undefined), the Percent Effect was 5.28% in experiment [1] and -45.6% in experiment [2].
On to `COc1ncccc1NC(=O)NCC(O)c1ccc(F)cc1F` (centres undefined), for which the Percent Effect was 4.06% in experiment [1] and -0.623% in experiment [2].
For `Cn1ccnc1CNC(=O)N(CCCO)C1CCCc2ccccc21` (centres undefined), the Percent Effect in experiment [1] stood at 0.809%; in experiment [2] it was 1.57%.
In the same order, the values of `Cc1nn(C)c(C)c1NC(=O)CN1CCCC1c1noc(C2CC2)n1` (centres undefined) are 5.58% and -27.4%.
The matching figures for `COc1cccc(CCNC(=O)CN2CCCC2c2noc(C)n2)c1` (centres undefined): -0.962% and 22.4%.
In the same order, the values of `O=C(NCC1CC1)[C@H]1CC[C@@H]2[C@@H](CCN2Cc2ccoc2)O1` are -5.12% and 0.319%.
Take `Cc1cc(NC(=O)NCCc2ccsc2)n(C)n1`: the values for the Percent Effect in experiment [1] and in experiment [2] were -9.16% and -21.1%, respectively.
Consider `Cc1ccccc1OCCC(=O)OC(C)C(=O)Nc1sccc1C(N)=O` (centres undefined), for which the figures for the Percent Effect in experiment [1] and in experiment [2] were -2.83% and -38.1%, respectively.
Take `CN(Cc1cccnc1)CC1CCCN1c1cccnn1` (centres undefined): the Percent Effect is 1.15% in experiment [1] and 6% in experiment [2].
Regarding `O=C(CN1CCCC1Cn1cncn1)NC(C1CC1)C1CC1` (centres undefined), the Percent Effect in experiment [1] was 2.42%; in experiment [2], -2.93%.
In the same order, the values of `Cc1cc(NC(=O)CCN2CCCC2Cn2cncn2)no1` (centres undefined) are -2.02% and -32.1%.
With `CN(CCc1ccccc1)c1cnn(CC(=O)N2CCSCC2)c(=O)c1`, the Percent Effect in experiment [1] was 8.28%; in experiment [2], -15.1%.
The matching figures for `Cc1ccc(NC2CCN(C(=O)Cc3csc(C)n3)CC2)nn1`: 4.42% and 17.7%.
In the same order, the values of `Cc1cc(N2CCCC2c2cnccn2)ncn1` (centres undefined) are 0.908% and 9.94%.
